Compound activity deposited in PubChem BioAssay by The Scripps Research Institute Molecular Screening Center.
In the library only some 4.1% were active in any assay of this set; here they are far more common.
hgDAF12 agonist: hgDAF-12 agonism, primary luciferase screen | activation, % at 6.8 µM | 370,000 tested, 1.8% active | HEK293 GAL4-hgDAF12 UAS-luciferase reporter, agonist luminescence; normalized to butyrate control;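 active means activation above a cutoff set at the mean of all screened compounds plus 3 SD, cut at about 10% in these data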;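 further: 0% = DMSO wells and 100% = sodium butyrate wells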
DAX1 inh-1: NR0B1 (DAX1) inhibition. inhibition, % at 6.75 µM. 340,000 tested, 0.99% active. HEK293 Gal4-DAX1 luciferase reporter, luminescence. P51843;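 active means inhibition above the mean over all tested compounds plus 3 SD, cut at about 4.2% in these data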;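 further: 0% = DAX1-transfected cells with DMSO and 100% = empty-vector control cells with DMSO; inhibition shows as a rise in luminescence from relieved DAX1 repression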
Target sequence (P51843 207-470 limits assumed): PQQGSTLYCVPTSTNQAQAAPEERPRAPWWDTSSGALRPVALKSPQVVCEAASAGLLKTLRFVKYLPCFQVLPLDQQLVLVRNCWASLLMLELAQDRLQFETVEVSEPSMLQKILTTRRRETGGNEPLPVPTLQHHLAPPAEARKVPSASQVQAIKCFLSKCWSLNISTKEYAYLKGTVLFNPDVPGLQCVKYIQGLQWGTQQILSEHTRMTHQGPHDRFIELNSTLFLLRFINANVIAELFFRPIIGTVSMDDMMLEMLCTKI
DAX1 inh-2: inhibitors of DAX1 repression of SF-1 activated StAR promoter; HEK293T StAR-luciferase reporter, SF-1/DAX-1 repression relief; 370,000 tested, 1.1% active; inhibition, % at 6.8 µM;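 active means inhibition above the mean over all tested compounds plus 3 SD, cut at about 3.6% in these data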;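 further: 0% = DAX-1 cells with DMSO and 100% = cells lacking DAX-1 with DMSO; higher inhibition means more luminescence from relief of DAX-1 repression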
hcDAF-12 act: H. contortus DAF-12 activation, primary screen; HEK293 hcDAF-12 lit1-tk-luc reporter, luminescence; 0% DMSO, 100% Δ7-dafachronic acid; activation, % at 6.8 µM; 370,000 tested, 1.4% active;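 active means activation above the mean of all tested compounds plus 3 SD, cut at about 5.5% in these data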;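 further: 100% = response to 3 µM Δ7-dafachronic acid high control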
ssDAF-12 act: activates DAF-12 receptor from parasite S. stercoralis | AID 652126 | HEK293 ssDAF-12/GRIP1 lit1-tk-luc reporter, luminescence; % of 3 µM dafachronic acid response | 370,000 tested, 1% active | activation, % at 6.8 µM;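 active means activation above the mean over all tested compounds plus 3 SD, cut at about 0.9% in these data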;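 further: 0% = DMSO-only wells and 100% = 3 µM delta7-dafachronic acid wells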
Numbers without * were called inactive; . = not tested or not shown.

SMILES	hgDAF12 agonist	DAX1 inh-1	DAX1 inh-2	hcDAF-12 act	ssDAF-12 act
COc1ccc(C2CC(c3ccc(F)cc3)n3nc(NC(=O)c4ccco4)nc3N2)cc1 (centres undefined)	-0.7	4.8*	-0.6	-0.6	-1.3
CCN(CC)C(=O)CC[C@@H]1CC[C@]2(CCCN(C(=O)c3ccco3)C2)O1	-2.1	.	-0.2	-1.4	-0.4
COc1ccc(N2C(=O)/C(=C/c3ccc([N+](=O)[O-])cc3)C=C2c2ccccc2)cc1	0.3	1.3	0.6	-1.6	1.2*
Cc1cc(C)c2c(N)c3ccccc3nc2n1	11.1*	-0.9	1.9	18.3*	4.0*
Cc1c(C(=O)Nc2ccncc2)oc2ccccc12	-1.3	0.4	-0.7	0.7	-1.8
Cc1sc(NC(=O)c2ccc(F)cc2)c(CN2CCCCCC2)c1C	10.8*	0.2	2.2	4.5	0.4
CCc1ccc2[nH]c(C(=O)Nc3ccc(C)c(F)c3)cc2c1	6.9	0.4	0.3	5.8*	0.5
Cc1cc(/C(N)=N/OC(=O)c2ccc(Cl)cc2)no1	11.5*	.	2.2	3.6	0.0
O=C(NCc1ccc(Cl)cc1)C1C2C=CC3(CN(Cc4ccccc4)C(=O)C13)O2 (centres undefined)	1.2	.	-1.3	-1.7	-1.4
Cc1cc(N/C=C\c2nnnn2-c2ccccc2)no1	5.8	0.7	-0.7	1.3	-0.3
CC(=O)NC(CC(=O)OCC(=O)NCCc1ccccc1)c1ccccc1 (centres undefined)	-0.8	1.2	2.0	-0.2	-0.7
O=C(NCCC1=CCCCC1)NC12CC3CC(CC(C3)C1)C2	5.2	0.2	3.7*	4.7	0.0
COc1ccccc1/C=N\NC(=O)c1cccc(S(=O)(=O)N(C)C)c1	0.5	.	0.3	-0.9	-1.6
O=S1(=O)CC2c3ccccc3CN2CN1CCc1ccccc1 (centres undefined)	5.7	.	-0.2	2.6	-1.3
O=C(N[C@@H](Cc1cccnc1)C(=O)N1CCC[C@H]1C(=O)NCCc1ccccc1Cl)c1ccco1	1.3	.	0.3	0.4	-0.3
COC(=O)c1c(-c2cccnc2)csc1NC(=O)c1cc(C)on1	6.7	0.9	4.5*	6.5*	0.2
CCC1CCCCN1C(=O)CSc1nnc(-c2ccc3c(c2)OCCO3)o1 (centres undefined)	-0.9	0.0	-0.1	-2.1	-1.1
CC(COc1cccc(Br)c1)CN1CCC(C(O)(c2ccccc2)c2ccccc2)CC1 (centres undefined)	-1.7	.	-1.6	-2.4	-1.8
O=C(CCc1ccccc1)N[C@H]1[C@H](O)CCC[C@]12C(=O)N(Cc1ccccc1)c1ccccc12	3.6	.	-0.1	-0.2	-0.9
O=S1(=O)CC(N2CCCC2)CN1C1CCCCC1 (centres undefined)	0.6	.	4.3*	-0.9	-1.5
Cc1cccc(C)c1OCc1cccc(C2Nc3ccccc3C(=O)N2Cc2ccco2)c1 (centres undefined)	4.1	.	.	-0.9	-2.1
Cc1ccc(N(CC(=O)N2CCCCC2)S(=O)(=O)c2ccc(C)cc2)cc1	-0.4	4.6*	-1.1	-1.7	-0.8
COc1cc(/C=N/NC(=O)c2ccccc2)ccc1O	5.1	5.9*	1.5	3.9	-1.0
Nc1nc(CSc2ccccn2)nc(Nc2ccccc2)n1	10.9*	3.5	3.5	4.7	0.7
O=c1cc(-c2ccc(O)cc2)oc2ccc(O)cc12	12.5*	-0.2	2.1	1.8	-0.2
SMILES	hgDAF12 agonist	DAX1 inh-1	DAX1 inh-2	hcDAF-12 act	ssDAF-12 act
Cc1sc2nc(CN3CCCC3)nc(N3CCN(S(=O)(=O)c4cccs4)CC3)c2c1C	0.0	4.7*	-0.3	-0.9	-1.4
COc1ccc2oc(C(=O)OCC(=O)N3CCCCC3)c(C)c2c1	3.1	4.9*	1.6	0.5	0.6
C=CCN1[C@@H](C)[C@@H](c2ccccc2)Oc2c(Cl)cccc2S1(=O)=O	2.9	.	-0.8	0.5	-1.1
CC(=O)N1CCN(C(=O)CN2C(=O)CC(C)(C)S(=O)(=O)c3ccccc32)CC1	-1.6	.	1.3	-0.4	-0.2
CSCc1nc2sc(C(=O)Nc3nc(C)cs3)c(C)c2c(=O)[nH]1	11.8*	2.9	2.4	3.5	-0.9
Cc1ccc(N2C(=O)N(CC(=O)Nc3ccc(C)cc3[N+](=O)[O-])C(=O)C2C)cc1 (centres undefined)	1.7	0.6	3.6*	0.4	-1.2
N/C(=N\OC(=O)c1ccc(Cl)cc1)c1ccccn1	-1.9	-3.7	4.2*	4.9	-1.3
